Assay results taken from PubChem BioAssay AID651813 (National Center for Advancing Translational Sciences (NCATS), 2012).
“And” between values parts separate entries of the source, which are not always exact repeats. Identical values can stand only once. The whole screen tested about 2,100 compounds, of which about 1,100 (52%) were called active. Inconclusive results (about 27%) are left out. The call rests on the fitted dose curve; in most records, active means well fitted inhibition curve with a large enough effect; inconclusive means small, poorly fitted or top-dose-only effect; inactive means no such curve, though single readings can be large or run the other way. So high a share suggests a set chosen from earlier hits. The list shows a part of the results.
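Further: hits raise yellow fluorescence by blocking Vif-driven A3G-eYFP degradation; nearly all actives have a fitted effect of over 70% in size.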
Potency means the concentration at half of the fitted maximal effect.
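Wherever max response is given: max response given as percent of control signal.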

Each molecule was assayed against DNA dC->dU-editing enzyme APOBEC-3G (Homo sapiens) (UniProt Q9HC16) (assay: qHTS for inhibitors of Vif-A3G interactions: Cherry picks counterscreen). Details: HeLa A3G-eYFP + Vif (tagged APOBEC3G with the HIV-1 protein that degrades it), eYFP fluorescence, 24 h.
DNA dC->dU-editing enzyme APOBEC-3G (Homo sapiens), sequence (Q9HC16 whole entry, looked up): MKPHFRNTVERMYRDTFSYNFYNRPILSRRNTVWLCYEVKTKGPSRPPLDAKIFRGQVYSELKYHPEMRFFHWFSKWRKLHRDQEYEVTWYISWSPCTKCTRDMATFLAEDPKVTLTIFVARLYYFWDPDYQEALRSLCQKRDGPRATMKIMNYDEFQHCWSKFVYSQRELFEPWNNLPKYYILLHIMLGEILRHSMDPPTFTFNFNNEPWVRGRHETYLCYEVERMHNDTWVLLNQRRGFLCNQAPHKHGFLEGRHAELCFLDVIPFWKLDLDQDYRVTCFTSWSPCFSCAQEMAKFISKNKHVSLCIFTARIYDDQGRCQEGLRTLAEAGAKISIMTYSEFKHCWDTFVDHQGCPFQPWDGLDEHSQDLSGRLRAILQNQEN
Procedure, shortened: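 Readout is eYFP fluorescence (488 nm excitation, 500-530 nm emission) measured on Acumen Explorer after 24 h compound exposure, several concentrations, at 37 deg C. Cells: HeLa stably co-expressing Vif and C-terminally eYFP-tagged A3G; MG132 positive control.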
With `Cn1c2ccccc2c2ccc3c(c21)C(=O)C=CC3=O` the max response was 10.2% (inactive). In the case of `CC[n+]1c(/C=C/N(C)c2ccccc2)oc2ccc(F)cc21`, the Potency is reported as 14 µM (active). For `NC(=S)N/N=C/c1ccccc1OC(=O)/C=C/c1ccccc1`, the max response was 5.74% (inactive). With `Oc1ccc(C2=NNC(=NCc3ccc4c(c3)OCO4)SC2)c(O)c1` the Potency was 7.9 µM (active). In the case of `CCN(C)c1ccc(/C=N\n2nnnc2N)cc1`, the Potency is reported as 5.59 µM (active). `Cc1cc(/C=C2\NC(=S)N(C)C2=O)ccc1N1CCCC1` was tested, and the Potency was 5.59 µM (active). For `CCOc1ccccc1C(=O)Nc1ccsc1C(=O)OC`, the Potency was 2.5 µM (active). With `COc1ccc(S(=O)(=O)Nc2cccc3ccccc23)cc1` the Potency was 5.17 µM (active). With `COc1cc(/C=C2\COC/C(=C\c3ccc(O)c(OC)c3)C2=O)ccc1O` the Potency was 8.86 µM (active). For `CN(C)c1ccc(/C=C/C(=O)c2c(O)c3ccccc3oc2=O)cc1`, the Potency was 1.3 µM (active). `Cc1cc2nc3c(=O)n(CCc4ccccc4)c(=O)[nH]c3nc2cc1N` was tested, and the Potency was 3.66 µM (active). For `Cc1c(CCCl)c(Cl)n2c(nc3ccccc32)c1C#N`, the Potency was 9.94 µM (active). For `CCC(=O)Nc1ccccc1-c1nc2ccccc2n(C(C)C(=O)Nc2ccc(OC)cc2)c1=O` (stereo unspecified), the Potency was 8.2 µM (active). In the case of `CCOC(=O)c1c(C)[nH]c(C(=O)N/N=C/c2cccc(OC)c2)c1C`, the Potency is reported as 15.8 µM (active). In the case of `CC(/C=N/NC(=O)c1cc(-c2ccc3ccccc3c2)n[nH]1)=C\c1ccco1`, the Potency is reported as 14 µM (active). For `COC(=O)c1cc(C(=O)N2CCN(c3ccccc3OC)CC2)cc([N+](=O)[O-])c1`, the Potency was 1.12 µM (active). `C=C(C(=O)c1ccccc1)C(NC(C)(C)C)c1ccccc1` (stereo unspecified) was tested, and the Potency was 14 µM (active). With `Nc1nn(-c2ccccc2)c(N)c1N=Nc1ccccc1` the Potency was 8.86 µM (active). In the case of `Clc1ccc2c(c1)C(C1=NCCN1)c1ccccc1CS2` (stereo unspecified), the Potency is reported as 3.14 µM (active). For `Cc1ccc(C2=NN(S(=O)(=O)c3ccccc3)C(c3ccccc3O)C2)cc1` (stereo unspecified), the Potency was 13 µM (active). In the case of `Cc1onc(-c2c(F)cccc2Cl)c1C(=O)O/N=C(\N)c1ccc([N+](=O)[O-])o1`, the max response is reported as 19.3% (inactive). `CCOC(=O)c1cc2n(c1N)-c1ccccc1C2=O` was tested, and the max response was -28.5% (inactive). For `c1ccc(-c2nccc(-c3ccc4c(c3)OCO4)n2)cc1`, the Potency was 4.98 µM (active). With `C=CCNc1nc(-c2ccccc2)c(C(=O)OCC)cc1C#N` the Potency was 7.04 µM (active). `Cn1c(=O)c2c(nc(NC3CCCC3)n2C)n(C)c1=O` was tested, and the max response was -1.35% (inactive). For `CCN(CC)c1ccc2cc(-c3nc(-c4cc(OC)c(OC)c(OC)c4)no3)c(=O)oc2c1`, the Potency was 0.517 µM (active). With `COc1cccc(Cn2c(-c3nonc3NC(C)=O)nc3ccccc32)c1` the Potency was 11.6 µM (active). With `Cc1ccc(-n2nc3c(SCCN4CCOCC4)nnc(C)c3c2C)cc1` the max response was -27.8% (inactive). For `OCC[n+]1ccc(/C=C/c2c[nH]c3ccccc23)cc1`, the Potency was 18.4 µM (active). In the case of `Cn1cc(C2=C(c3ccc(Cl)cc3Cl)C(=O)NC2=O)c2ccccc21`, the Potency is reported as 2.06 µM (active) and 8.2 µM (active). For `COc1ccc2oc(-c3ccccc3[N+](=O)[O-])cc(=O)c2c1`, the Potency was 5.59 µM (active). In the case of `Cn1ccnc1Sc1nc2ccccc2nc1NS(=O)(=O)c1ccccc1`, the max response is reported as -7.62% (inactive). `Nc1c(C(=O)Nc2nccs2)sc2nc(-c3cccs3)cc(C(F)(F)F)c12` was tested, and the Potency was 7.9 µM (active). With `CCc1ccc(C(=O)NC(=S)Nc2ccc(N3CCOCC3)cc2)cc1` the max response was 0.165% (inactive). `COc1ccc(NC(=O)CN2C(=O)C3(SCC(=O)N3c3ccccc3)c3ccccc32)cc1Cl` (stereo unspecified) was tested, and the max response was 10.4% (inactive). With `O=C1OC(/C(=C\Nc2cc(Cl)ccc2O)[N+](=O)[O-])c2ccccc21` (stereo unspecified) the max response was 4.09% (inactive). `Oc1sc(C=Nc2ccc(F)cc2)c2ccccc12` was tested, and the Potency was 8.2 µM (active). In the case of `O=C1OCC2=C1C(c1ccc3c(c1)OCO3)c1cc3c(cc1O2)OCO3` (stereo unspecified), the Potency is reported as 2.23 µM (active). For `COC(=O)C1CCC(=O)N1C(c1ccc(OC)cc1)c1cc(OC)c(OC)c(OC)c1` (stereo unspecified), the Potency was 0.559 µM (active). With `CCOC(=O)C1CCCN(C(=O)c2ccc3nc(-c4cccc(OC)c4)oc3c2)C1` (stereo unspecified) the Potency was 7.04 µM (active). With `CCNc1cc(N2CCN(C3CCCCC3)CC2)c2noc3c2c1C(=O)c1ccccc1-3` the Potency was 7.31 µM (active). `COc1ccc(NC(=O)c2sc3nc4c(cc3c2N)CN(Cc2ccccc2)CC4)c(OC)c1` was tested, and the Potency was 18.4 µM (active). With `Cc1ccc(S(=O)(=O)c2cc3ccccc3oc2=Nc2ccc3c(c2)OCO3)cc1` the max response was 12.1% (inactive). For `COC(=O)C1=C(C)NC2=C(C(=O)CC(c3cccs3)C2)C1c1ccsc1` (stereo unspecified), the Potency was 12.5 µM (active). In the case of `N#Cc1ccc(-c2ccco2)nc1SCc1ccccc1`, the max response is reported as -26% (inactive). In the case of `CCCCCCN1C[C@H](O)[C@@H](n2cc(COC(=O)c3ccccc3)nn2)C[C@@H]1c1ccc(C)cc1`, the max response is reported as 4.43% (inactive).
